Screening results from PubChem BioAssay.
Rows were chosen to be rich in hits. Some 10% of all compounds tested hit in one or more screens of this group.
HEK cytotox = cytotoxic compounds in HEK 293 cells; HEK 293 viability, ATP luminescence (CellTiter-Glo), 48-72 h; Potency, µM (series often up to 115 µM), usual class: inhibitors; AID 1345083; 94,000 compounds, 6.6% hits; also: nearly all actives have a fitted effect of over 60% in size
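HEK 293 cells seeded at 250 cells/well were exposed to compound for 48 or 72 hr at 37 degree Celsius. Viability taken as ATP content by CellTiter-Glo luminescence.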
3T3 cytotox = kills NIH 3T3 cells. 94,000 compounds, 4.3% hits. AID 1345082. Potency, µM (series often up to 96.7 µM), hits mostly inhibitors. NIH 3T3 viability, CellTiter-Glo ATP luminescence, 48-72 h; also: nearly all actives have a fitted effect of over 55% in size
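Luminescent ATP readout (CellTiter-Glo, 10 min RT) after 48 or 72 hr compound exposure of NIH 3T3 cells seeded at 400 cells/well in 1536-well format; quantitative HTS.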
hNpr1 antagonist = antagonists of human natriuretic peptide receptor Npr1; P16066; HEK293 hNpr1 GloSensor cGMP, ANP-stimulated luminescence; Potency, µM (top dose mostly 46.3 µM), most hits filed as inhibitors; 76,000 compounds, 1.6% hits; calls by dose curve; also: nearly all actives have a fitted effect of over 60% in size
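Compound pre-incubated 30 min at room temperature on GloSensor-loaded HEK293 cells stably carrying hNpr1 and the pGS-40F cGMP biosensor. Stimulation uses hNppA at 0.1 nM final; luminescence is taken at baseline and 20 min post-agonist.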
Luciferase inh = Photinus pyralis luciferase inhibition; 76,000 compounds, 2.5% hits; Potency, µM (highest dose often 115 µM), hits mostly inhibitors; purified P. pyralis luciferase, luminescence, biochemical; P08659; also: nearly all actives have a fitted effect of over 65% in size
Target sequence (P08659 whole entry, looked up): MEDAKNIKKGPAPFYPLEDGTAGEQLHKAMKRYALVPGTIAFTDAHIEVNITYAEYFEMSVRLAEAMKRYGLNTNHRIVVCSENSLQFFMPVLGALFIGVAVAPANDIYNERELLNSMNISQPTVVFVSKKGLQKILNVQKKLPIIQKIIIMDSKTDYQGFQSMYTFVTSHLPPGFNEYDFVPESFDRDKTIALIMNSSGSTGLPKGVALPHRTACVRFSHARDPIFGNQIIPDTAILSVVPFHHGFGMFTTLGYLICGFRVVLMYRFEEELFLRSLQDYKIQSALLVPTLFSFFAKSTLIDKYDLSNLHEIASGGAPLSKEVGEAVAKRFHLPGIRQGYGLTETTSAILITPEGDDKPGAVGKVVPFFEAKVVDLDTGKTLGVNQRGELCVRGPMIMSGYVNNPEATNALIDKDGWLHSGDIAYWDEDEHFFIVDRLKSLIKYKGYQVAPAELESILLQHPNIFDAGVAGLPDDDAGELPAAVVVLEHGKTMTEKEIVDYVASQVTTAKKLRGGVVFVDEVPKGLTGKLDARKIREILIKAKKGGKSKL
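Purified 10nM P. pyralis luciferase with 10uM D-luciferin and 10uM ATP in 50mM Tris acetate pH 7.5, 10mM Mg acetate, 0.01% Tween-20, 0.05% BSA. qHTS titration; luminescence read by CCD imager.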
GPT2 inh = inhibitors of human GPT2 alanine aminotransferase | Q8TD30 | Recombinant GPT2, coupled pyruvate oxidase/HRP Amplex Red fluorescence | Potency, µM (doses to about 57.7 µM), most hits filed as inhibitors | 100,000 compounds, 0.25% hits; also: nearly all actives have a fitted effect of over 60% in size
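GPT2 10ng/uL, a-KG 250uM, L-Ala 2mM, HEPES pH7.5 + 0.0001% Tween; 30 min RT. Then Amplex mix (PO/HRP/ThPP), 30 min RT dark, fluorescence. AOA 50uM used as positive control.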
Each line names hits and unclear results; the compound was inactive in the other large screens. Unless noted, calls follow the shape of the dose curve; as a rule, active = well fitted curve in the direction sought with a large enough effect; inconclusive = small, poorly fitted or top-dose-only effect, or another doubt; inactive = no such curve, though single readings can be large; an effect the other way counts as inactive or inconclusive.

CCCNC(=O)Cc1ccc(N(Cc2ccc(F)cc2)C(=O)c2ccco2)cc1	HEK cytotox 89µM, 3T3 cytotox inconclusive
O=C(c1ccccc1)N1CCC(C(=O)N2CCC(c3nc4ccncc4[nH]3)C2)CC1 (stereo not given)	none (no result: hNpr1 antagonist, Luciferase inh)
CN(C)C[C@@H]1CN(Cc2ccccn2)C[C@H]1NC(=O)c1ccc(Cl)s1	HEK cytotox 79µM
CC1(c2ccccc2)N(Cc2ncccn2)C(=O)OC12CCN(C(=O)Cc1ccc3c(c1)OCO3)CC2 (stereo not given)	3T3 cytotox 40µM
COc1cccc(-c2noc(COC(=O)C3=CN(Cc4ccccc4)S(=O)(=O)N=C3C)n2)c1	HEK cytotox inconclusive, Luciferase inh inconclusive
COc1ccccc1C(=O)N1CCCC(C(=O)N2CCCC(c3nc4ncccc4[nH]3)C2)C1 (stereo not given)	none (no result: hNpr1 antagonist, Luciferase inh)
COCC(=O)NC1CCCc2c1[nH]c1c(Cl)cccc21 (stereo not given)	HEK cytotox inconclusive
Clc1ccc(-c2cnc3n2C[C@H](CNCc2cccnc2)OC3)cc1	HEK cytotox inconclusive, 3T3 cytotox inconclusive
COc1ccc(-c2ccc3ncc(Nc4cccc(O)c4)n3n2)cc1OC	HEK cytotox 63µM, 3T3 cytotox inconclusive
COCCOc1ccc2c(n1)CCN(C(=O)c1ccc(C(C)C)cc1)C2	HEK cytotox inconclusive, 3T3 cytotox inconclusive, Luciferase inh 16µM
Cc1cccc(-n2nc(-c3c(C)nc4scc(CC(=O)NCCc5ccccc5)n4c3=O)cc2C)c1	HEK cytotox inconclusive, 3T3 cytotox inconclusive
O=C1CO[C@H]2CCN(Cc3ccccc3Cl)CC[C@@H]2N1CCc1cccnc1	HEK cytotox inconclusive, 3T3 cytotox 100µM
CN(C)c1nccnc1OC1CCN(C(=O)CCCc2ccccc2)C1 (stereo not given)	HEK cytotox 79µM, Luciferase inh inconclusive
CNC(=O)c1cc2cc(-c3c(C)noc3C)nc(-c3ccccc3OC)c2o1	HEK cytotox inconclusive, 3T3 cytotox inconclusive
O=C(NCc1cccc(C(F)(F)F)c1)C1CCCN(Cc2cccc(-c3ccsc3)c2)C1 (stereo not given)	HEK cytotox 32µM, 3T3 cytotox 13µM (no result: hNpr1 antagonist, Luciferase inh, GPT2 inh)
CN(C)CCN1CCN(c2cc(C3CC(N)C3)nc(N)n2)CC1 (stereo not given)	none
CCC(C)C(=O)N1CCc2[nH]nc(C(=O)NCCCc3ccccc3)c2C1 (stereo not given)	HEK cytotox 11µM, 3T3 cytotox inconclusive
COc1cccc(C(=O)N2CCc3[nH]nc(C(=O)NCCCc4ccccc4)c3C2)c1	HEK cytotox inconclusive, 3T3 cytotox 32µM
COc1cccc(N2C(=O)NC(=NC3CCCC3)C23CCN([S+](=O)([O-])c2cccc(OC)c2)C3)c1 (stereo not given)	none (no result: hNpr1 antagonist, Luciferase inh)
COc1ccc(-c2cnc3[nH]cc(CC(=O)NC4CCOCC4)c3c2)cc1	HEK cytotox inconclusive, 3T3 cytotox 25.1µM, Luciferase inh inconclusive
COc1ccc(OC)c(NC(=O)C2CCc3nc(N4CCN(C(C)=O)CC4)sc3C2)c1 (stereo not given)	HEK cytotox inconclusive
COc1ccc(-c2cc(N3CCC(NC(=O)c4ccc5cc[nH]c5c4)CC3)n[nH]2)cc1	HEK cytotox inconclusive, 3T3 cytotox 40µM
CCn1cnnc1CC1CCN(C(=O)C2CC2)CC1	none
O=C(Nc1ccc2ncnc(N3CCCC3)c2c1)c1cccc(Br)c1	HEK cytotox 18µM, 3T3 cytotox 14µM
COc1cccc(NC(=O)CN2C(=O)NC(c3ccc(C)cc3)C3=C2COC3=O)c1 (stereo not given)	HEK cytotox inconclusive, 3T3 cytotox inconclusive
Cc1ccc(S(=O)(=O)N2CC[C@H](c3nc4ccccc4[nH]3)C2)cc1	HEK cytotox inconclusive, 3T3 cytotox 89.1µM
Cc1nn(-c2ccc(C(C)C)cc2)c(C)c1[C@@H]1C=C[C@@H](NCc2ccc(F)cc2)C1	HEK cytotox 8.91µM, 3T3 cytotox 7.08µM, hNpr1 antagonist inconclusive, Luciferase inh 22.4µM
Cc1ccc(C(=O)Nc2cccc(-c3nnc4n3CCCC4)c2)cc1	Luciferase inh inconclusive
O=C(NC1CCN(c2ccnc3ccnn23)CC1)c1ccc(C(F)(F)F)cc1	HEK cytotox inconclusive, 3T3 cytotox inconclusive (no result: hNpr1 antagonist, Luciferase inh)
Cc1ccc(C2=NC3(CCN(C(=O)c4ccccc4C)CC3)ON2)cc1	HEK cytotox inconclusive, Luciferase inh inconclusive
CN1CCN(C(=O)c2ccc(-c3ccc(N4CCCCC4)nc3)cc2)CC1	HEK cytotox inconclusive, 3T3 cytotox inconclusive, Luciferase inh 22µM
